Data: PubChem BioAssay AID1159580 (chemical genetic matrix, 2015)
The whole screen tested about 5,500 compounds, of which about 2,000 (36%) were called active. Inconclusive results (about 18%) are left out. Cut-off read from the data, not from the text of the source: active = normalized growth mostly below about 0.91 (no sharp cut-off); inconclusive = no clear call, values can overlap the other calls; inactive = mostly above about 0.92. The list shows a part of the results.

Test: chemical genetic growth profiling, strain panel (AID 1159580);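 note: tested at 20 µM; growth read once vehicle control cultures reached saturation at 30 °C; 1 = growth at the plate median or of vehicle wells; lower values mean less growth of the strain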
Conditions: growth OD
[1] = S. cerevisiae deletion strains, locus YJL187C, strain SWE1, stronger effect = lower value

Measured: normalized growth

Cc1ccc(-n2cccc2)c(NC(=S)Nc2ccc(Br)cc2OC(F)(F)F)c1
active: S. cerevisiae deletion strains, locus YHR030C, strain SLT2, stronger effect = lower value 0.558 | S. cerevisiae deletion strains, locus YLR039C, strain RIC1, stronger effect = lower value 0.621 | S. cerevisiae deletion strains, locus YLR085C, strain ARP6, stronger effect = lower value 0.658 | S. cerevisiae deletion strains, locus YLR262C, strain YPT6, stronger effect = lower value 0.587 | S. cerevisiae deletion strains, locus YNL298W, strain CLA4 (second series), stronger effect = lower value 0.757
inactive: S. cerevisiae deletion strains, locus YAL013W, strain DEP1, stronger effect = lower value 0.978 | S. cerevisiae deletion strains, locus YBR229C, strain ROT2, stronger effect = lower value 1 | S. cerevisiae deletion strains, locus YDL101C, strain DUN1, stronger effect = lower value 1.02 | S. cerevisiae deletion strains, locus YDL134C, strain PPH21, stronger effect = lower value 1.01 | S. cerevisiae deletion strains, locus YDR150W, strain NUM1, stronger effect = lower value 0.892 | S. cerevisiae deletion strains, locus YEL061C, strain CIN8, stronger effect = lower value 0.988 | S. cerevisiae deletion strains, locus YGR078C, strain PAC10, stronger effect = lower value 0.973 | S. cerevisiae deletion strains, locus YGR229C, strain SMI1, stronger effect = lower value 1.03 | S. cerevisiae deletion strains, locus YHR087W, strain rtc3, stronger effect = lower value 1.02 | [1] 0.987 | S. cerevisiae deletion strains, locus YJR043C, strain POL32, stronger effect = lower value 1.03 | S. cerevisiae deletion strains, locus YJR075W, strain HOC1, stronger effect = lower value 0.972 | S. cerevisiae deletion strains, locus YLR058C, strain SHM2 (second series), stronger effect = lower value 1.01 | S. cerevisiae deletion strains, locus YML094W, strain GIM5, stronger effect = lower value 0.904 | S. cerevisiae deletion strains, locus YMR219W, strain ESC1, stronger effect = lower value 1.01 | S. cerevisiae deletion strains, locus YMR263W, strain SAP30, stronger effect = lower value 0.964 | S. cerevisiae deletion strains, locus YNL153C, strain GIM3, stronger effect = lower value 0.979 | S. cerevisiae deletion strains, locus YNL322C, strain KRE1, stronger effect = lower value 1.01 | S. cerevisiae deletion strains, locus YNR030W, strain Alg12, stronger effect = lower value 0.925 | S. cerevisiae deletion strains, locus YOL006C, strain TOP1, stronger effect = lower value 0.796 | S. cerevisiae deletion strains, locus YPL055C, strain LGE1, stronger effect = lower value 0.882 | S. cerevisiae deletion strains, locus YPL241C, strain CIN2, stronger effect = lower value 0.92 | S. cerevisiae deletion strains, locus YPR135W, strain CTF4, stronger effect = lower value 0.679 | S. cerevisiae strains, strain wild type, stronger effect = lower value 0.998

CCCCCCCCCCCCCCCC(=O)OC1C(SC)OC(C(NC(=O)C2CC(CCC)CN2C)C(C)Cl)C(O)C1O (stereo unspecified)
inactive: S. cerevisiae deletion strains, locus YAL021C, strain ccr4, stronger effect = lower value 0.958 | S. cerevisiae deletion strains, locus YAL026C, strain drs2, stronger effect = lower value 0.976 | S. cerevisiae deletion strains, locus YAL030W, strain snc1, stronger effect = lower value 0.989 | S. cerevisiae deletion strains, locus YBL061C, strain skt5, stronger effect = lower value 0.963 | S. cerevisiae deletion strains, locus YBR009C, strain hhf1, stronger effect = lower value 0.977 | S. cerevisiae deletion strains, locus YBR023C, strain chs3, stronger effect = lower value 0.984 | S. cerevisiae deletion strains, locus YBR171W, strain sec66, stronger effect = lower value 0.961 | S. cerevisiae deletion strains, locus YBR231C, strain swc5, stronger effect = lower value 0.979 | S. cerevisiae deletion strains, locus YBR279W, strain paf1, stronger effect = lower value 0.981 | S. cerevisiae deletion strains, locus YCL011C, strain gbp2, stronger effect = lower value 0.978 | S. cerevisiae deletion strains, locus YCL016C, strain dcc1, stronger effect = lower value 0.982 | S. cerevisiae deletion strains, locus YCL061C, strain MRC1, stronger effect = lower value 0.98 | S. cerevisiae deletion strains, locus YCL069W, strain vba3, stronger effect = lower value 0.985 | S. cerevisiae deletion strains, locus YCR088W, strain abp1, stronger effect = lower value 0.972 | S. cerevisiae deletion strains, locus YDL005C, strain med2, stronger effect = lower value 0.968 | S. cerevisiae deletion strains, locus YDL040C, strain nat1, stronger effect = lower value 0.979 | S. cerevisiae deletion strains, locus YDR001C, strain nth1, stronger effect = lower value 0.974 | S. cerevisiae deletion strains, locus YDR069C, strain doa4, stronger effect = lower value 0.975 | S. cerevisiae deletion strains, locus YDR137W, strain rgp1, stronger effect = lower value 1 | S. cerevisiae deletion strains, locus YDR159W, strain sac3, stronger effect = lower value 0.958 | S. cerevisiae deletion strains, locus YDR195W, strain ref2 0.964 | S. cerevisiae deletion strains, locus YDR297W, strain sur2, stronger effect = lower value 0.976 | S. cerevisiae deletion strains, locus YDR334W, strain swr1, stronger effect = lower value 0.973 | S. cerevisiae deletion strains, locus YDR335W, strain msn5, stronger effect = lower value 0.978 | S. cerevisiae deletion strains, locus YDR392W, strain spt3, stronger effect = lower value 0.96 | S. cerevisiae deletion strains, locus YEL003W, strain gim4, stronger effect = lower value 0.98 | S. cerevisiae deletion strains, locus YEL037C, strain rad23, stronger effect = lower value 0.979 | S. cerevisiae deletion strains, locus YEL061C, strain CIN8 (second series), stronger effect = lower value 0.985 | S. cerevisiae deletion strains, locus YER015W, strain faa2, stronger effect = lower value 0.972 | S. cerevisiae deletion strains, locus YER016W, strain bim1, stronger effect = lower value 0.976 | S. cerevisiae deletion strains, locus YER111C, strain swi4, stronger effect = lower value 0.964 | S. cerevisiae deletion strains, locus YER155C, strain BEM2 (second series), stronger effect = lower value 0.968 | S. cerevisiae deletion strains, locus YFR010W, strain ubp6, stronger effect = lower value 0.961 | S. cerevisiae deletion strains, locus YGL167C, strain pmr1, stronger effect = lower value 0.972 | S. cerevisiae deletion strains, locus YGL173C, strain kem1, stronger effect = lower value 0.975 | S. cerevisiae deletion strains, locus YGL227W, strain vid30, stronger effect = lower value 0.963 | S. cerevisiae deletion strains, locus YGL240W, strain doc1, stronger effect = lower value 0.983 | S. cerevisiae deletion strains, locus YGL253W, strain hxk2, stronger effect = lower value 0.978 | S. cerevisiae deletion strains, locus YHR013C, strain ard1, stronger effect = lower value 0.98 | S. cerevisiae deletion strains, locus YHR027C, strain rpn1, stronger effect = lower value 0.985 | S. cerevisiae deletion strains, locus YHR142W, strain chs7, stronger effect = lower value 0.97 | S. cerevisiae deletion strains, locus YJL092W, strain hpr5, stronger effect = lower value 0.967 | S. cerevisiae deletion strains, locus YJL095W, strain BCK1 (second series), stronger effect = lower value 0.99 | S. cerevisiae deletion strains, locus YJL115W, strain asf1, stronger effect = lower value 0.974 | S. cerevisiae deletion strains, locus YJL129C, strain trk1, stronger effect = lower value 0.983 | S. cerevisiae deletion strains, locus YJL154C, strain vps35, stronger effect = lower value 0.963 | S. cerevisiae deletion strains, locus YJL164C, strain tpk1, stronger effect = lower value 0.986 | S. cerevisiae deletion strains, locus YJL166W, strain qcr8, stronger effect = lower value 0.988 | [1] 0.982 | S. cerevisiae deletion strains, locus YKL160W, strain elf1, stronger effect = lower value 0.988 | S. cerevisiae deletion strains, locus YKR026C, strain gcn3, stronger effect = lower value 0.973 | S. cerevisiae deletion strains, locus YKR091W, strain srl3, stronger effect = lower value 0.985 | S. cerevisiae deletion strains, locus YLL001W, strain dnm1, stronger effect = lower value 0.99 | S. cerevisiae deletion strains, locus YLL026W, stronger effect = lower value 0.974 | S. cerevisiae deletion strains, locus YLL041C, strain sdh2, stronger effect = lower value 0.978 | S. cerevisiae deletion strains, locus YLR027C, strain aat2, stronger effect = lower value 0.976 | S. cerevisiae deletion strains, locus YLR221C, strain rsa3, stronger effect = lower value 0.976 | S. cerevisiae deletion strains, locus YLR258W, strain gsy2, stronger effect = lower value 0.984 | S. cerevisiae deletion strains, locus YLR262C, strain YPT6 (second series), stronger effect = lower value 1.02 | S. cerevisiae deletion strains, locus YLR320W, strain mms22, stronger effect = lower value 0.964 | S. cerevisiae deletion strains, locus YLR342W, strain FKS1, stronger effect = lower value 0.966 | S. cerevisiae deletion strains, locus YLR357W, strain rsc2, stronger effect = lower value 0.95 | S. cerevisiae deletion strains, locus YLR370C, strain arc18, stronger effect = lower value 0.977 | S. cerevisiae deletion strains, locus YLR384C, strain iki3, stronger effect = lower value 0.955 | S. cerevisiae deletion strains, locus YML120C, strain ndi1, stronger effect = lower value 0.989 | S. cerevisiae deletion strains, locus YMR058W, strain fet3, stronger effect = lower value 0.977 | S. cerevisiae deletion strains, locus YMR125W, strain sto1, stronger effect = lower value 0.971 | S. cerevisiae deletion strains, locus YMR129W, stronger effect = lower value 0.977 | S. cerevisiae deletion strains, locus YMR205C, strain PFK2, stronger effect = lower value 0.972 | S. cerevisiae deletion strains, locus YMR231W, strain pep5, stronger effect = lower value 0.959 | S. cerevisiae deletion strains, locus YNL071W, strain lat1, stronger effect = lower value 0.993 | S. cerevisiae deletion strains, locus YNL209W, strain ssb2, stronger effect = lower value 0.985 | S. cerevisiae deletion strains, locus YNL248C, strain rpa49, stronger effect = lower value 0.979 | S. cerevisiae deletion strains, locus YNL322C, strain KRE1 (second series), stronger effect = lower value 0.969 | S. cerevisiae deletion strains, locus YNR049C, strain mso1, stronger effect = lower value 0.972 | S. cerevisiae deletion strains, locus YOR001W, strain rrp6, stronger effect = lower value 0.981 | S. cerevisiae deletion strains, locus YOR070C, strain gyp1, stronger effect = lower value 0.972 | S. cerevisiae deletion strains, locus YOR080W, strain dia2, stronger effect = lower value 0.98 | S. cerevisiae deletion strains, locus YOR083W, strain WHI5, stronger effect = lower value 0.988 | S. cerevisiae deletion strains, locus YOR106W, strain vam3, stronger effect = lower value 0.973 | S. cerevisiae deletion strains, locus YOR265W, strain rbl2, stronger effect = lower value 0.986 | S. cerevisiae deletion strains, locus YOR270C, strain vph1, stronger effect = lower value 0.998 | S. cerevisiae deletion strains, locus YOR290C, strain snf2, stronger effect = lower value 0.974 | S. cerevisiae deletion strains, locus YPL051W, strain arl3, stronger effect = lower value 0.972 | S. cerevisiae deletion strains, locus YPL078C, strain atp4, stronger effect = lower value 0.976 | S. cerevisiae deletion strains, locus YPL106C, strain sse1, stronger effect = lower value 0.979 | S. cerevisiae deletion strains, locus YPL240C, strain hsp82, stronger effect = lower value 0.976
